# Source: PubChem (National Center for Advancing Translational Sciences (NCATS))
# An excerpt weighted towards active compounds, which were near 2.4% of everything screened.
# Epigenetic derep: Quantitative High-Throughput Screen for Regulators of Epigenetic Control. murine LDR cells, GFP reporter derepression, 30 h. Potency, µM (series often up to 53.9 µM), inactives show at the highest dose GFP activation, hits mostly activators. actives 0.2% (n = 280,000); further: % of control where 0% means no effect; nearly all actives have a fitted effect of over 60% in size
#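 In this reporter-derepression format, murine cells bearing a silenced integrated CMV-GFP locus incubate with test compound (30 h, 37 C), then are washed and imaged; fluorescent objects of 20–120 um count as induced cells.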
# A549 tox: Nrf2 qHTS screen for inhibitors: counterscreen for cytotoxicity. A549 ARE-Fluc cells, CellTiter-Fluor viability, 18-24 h. Potency, µM (doses to about 46 µM), without a hit: at the top dose activity change, negative = cytotoxicity, most hits filed as inhibitors. actives 0.16% (n = 390,000). AID 504648, 2011; further: on the % scale 0 is the no-effect control and ±100 the full control effect
#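 A549 ARE_Fluc cells in 5% FBS OPTI-MEM were exposed to compounds in concentration-response for 18-24 h at 37 deg C. Viability was read by CellTiter-Fluor fluorescence (Ex 405/Em 525) after 30 min, before the luciferase read.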
# Nrf2 block: Nrf2 qHTS screen for inhibitors; Potency, µM (highest dose often 46 µM), for the others: at the highest dose activity change, negative = inhibition, hits mostly inhibitors; A549 ARE-Fluc reporter, luciferase luminescence, 18-24 h; actives 2.1% (n = 360,000); further: on the % scale 0 is the no-effect control and ±100 the full control effect; nearly all actives have a fitted effect of over 60% in size
#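 Cells were seeded and rested 2 h, then exposed to compounds for 18-24 h. CellTiter-Fluor was read first as a viability measure. BugLite was added 15 min before the final luminescent read of ARE-luciferase activity in A549 cells.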
# PINK1 modulator: A Quantitative High throughput Screen to Identify Chemical Modulators of PINK1 Expression; Potency, µM (highest dose often 76.6 µM), for inactives: at the highest dose activation (PINK1 increase), hits mostly activators; actives 0.2% (n = 410,000); AID 624263, 2012; PINK1 immunofluorescence, high-content cytometry, 24 h; active means well fitted activation curve with a large enough effect; inconclusive means small, poorly fitted or top-dose-only effect; cell line not stated here; further: % of control where 0% means no effect; nearly all actives have a fitted effect of over 65% in size
#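 A stable cell line was treated with compounds at 5 concentrations for 24 hours, with CCCP as control. PINK1 levels and mitochondrial localization were measured by immunofluorescence with mitochondrial, cell and nuclear markers after fixation, read by laser-scanning cytometry.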
# Nrf2 activator: qHTS of Nrf2 Activators; AREc32 ARE-luciferase reporter (MCF7-derived line), luminescence, 24 h; actives 0.31% (n = 410,000); Potency, µM (highest dose often 46.1 µM), for the others: at the highest dose activation, hits mostly activators; further: % of control where 0% means no effect; nearly all actives have a fitted effect of over 65% in size
#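 Luminescent ARE reporter assay in AREc32_Fluc cells: overnight plating at 37 deg C, 24 hr compound incubation, Steady-Glo added, 30 min RT before reading.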
# Numbers without * were called inactive; ? = inconclusive; . = no result shown; [ ] = another dose, or the depositor's remark. Unless noted, the call rests on the fitted dose curve; in most records, active means well fitted curve in the direction sought with a large enough effect; inconclusive means small, poorly fitted or top-dose-only effect, or another doubt; inactive means no such curve, though single readings can be large; an effect the other way counts as inactive or inconclusive. Potency means the concentration at half of the fitted maximal effect.
SMILES,Epigenetic derep,A549 tox,Nrf2 block,PINK1 modulator,Nrf2 activator
CC(=NNC(=S)N1CCCC1)c1ccccn1,.,.,.,1.7%,?
CCN(CC)CCn1nc2c3c(cccc3c1=O)-c1ccccc1-2,-0.1%,13µM*,?,0.0%,-1.7%
Cc1nc2ccc(S(=O)(=O)Nc3cccc(-c4nc5cccnc5s4)c3C)cc2s1,-2.5%,-9.4%,23.1µM*,0.6%,-2.7%
Cc1ccc(N[S+](=O)([O-])c2cc3c(cc2CCc2ccccc2)NC(=O)CO3)cc1C,.,-2.6%,-0.8%,.,.
Cc1ccc(NS(=O)(=O)c2ccc(-n3cccn3)cc2)cc1F,.,-1.8%,14.6µM*,3.6%,-0.2%
C(=C\c1ccnc2ccccc12)/c1ccc(-[n+]2cc[n+](-c3ccc(/C=C/c4ccnc5ccccc45)cc3)cc2)cc1,.,.,.,0.8%,.
CCOc1ccccc1N=C1SC(CC(=O)Nc2ccc(OC)cc2OC)C(=O)N1CCC1=CCCCC1 (configuration not stated),-3.0%,1.1%,-22.8%,-1.8%,0.0%
Cc1nn(C)c(Sc2ccccc2N)c1[N+](=O)[O-],-1.3%,-0.5%,7.5%,1.3%,14.1µM*
CSc1nnc(-c2ccccc2)c(-c2ccccc2)n1,-1.1%,-0.7%,0.7%,0.0%,0.5%
COCCN1C(=O)/C(=C/c2ccc(OCc3ccc(C(=O)O)cc3)c(OC)c2)SC1=Nc1ccccc1,-1.4%,20.6µM*,?,-0.9%,-0.5%
CC(=O)NS(=O)(=O)c1ccc(NC(=O)c2cccc(S(=O)(=O)N3CCc4ccccc43)c2)cc1,-1.6%,1.3%,2.8%,2.3%,-0.1%
O=C(CCN1C(=O)/C(=C/c2ccccc2)SC1=S)Nc1ccccn1,.,4.4%,7.9%,9.8%,-0.1%
CCO[C@H]1[C@H](NC(=O)c2cccnc2)c2ccccc2C12CCN(C(=O)c1ccoc1)CC2,.,.,.,0.3%,.
O=C(CCN1Cc2ccccc2OC(c2ccccc2F)C1)N1CCC(N2CCCC(O)C2)CC1 (configuration not stated),.,.,.,6.5%,.
CCOc1ccc(NS(=O)(=O)c2ccc(C(=O)N(C)Cc3cccc(OC)c3OC)cc2)cc1,.,-7.4%,14.6µM*,-3.0%,2.7%
CC(C)C1Cc2c(sc3[nH]c(=S)n(Cc4ccccc4)c(=O)c23)CO1 (configuration not stated),4.1%,?,16.4µM*,-2.4%,-1.0%
COc1cc(=O)n2c(c1C(=O)N(C)Cc1nonc1C)CCN(Cc1cc(C)ccc1C)CC2,.,.,.,0.6%,.
O=C(COc1ccccc1F)Nc1ccc2nc(SCC(=O)N3CCOCC3)sc2c1,1.6%,-13.4%,18.4µM*,1.0%,2.1%
CN(C)c1ncc2nc(-c3cccs3)c(=O)n(C[C@H]3CCCO3)c2n1,.,.,.,0.4%,.
COc1ccc(/C=N/NC(=O)c2cc(C(C)(C)C)[nH]n2)cc1COc1ccc(F)cc1F,-2.6%,?,20.6µM*,15.3%,-0.8%
COc1ccccc1/C=C1\SC(=S)N(CCC(=O)NCCCN2CCOCC2)C1=O,-1.0%,23.1µM*,?,0.9%,27.3%
C=C(C)c1cccc(C(C)(C)NC(=O)Nc2ccc(OC)nc2)c1,.,11.6µM*,?,0.9%,-0.6%
Cc1ccc(CNc2nc(C)c(-c3ccn(CCN4CCOCC4)n3)s2)o1,.,.,.,-0.8%,.
CN1c2ccsc2/C(=N/Nc2ccccc2)CS1(=O)=O,0.0%,-5.2%,?,4.6%,7.08µM*
COc1ccc(NS(=O)(=O)c2cc(NC(=O)C3CC3)ccc2N2CCCCC2)cc1,-1.4%,-14.5%,16.4µM*,-0.1%,0.5%
SMILES,Epigenetic derep,A549 tox,Nrf2 block,PINK1 modulator,Nrf2 activator
Cc1ccc(S(=O)(=O)N(C(=O)c2ccncc2)c2ccc3oc4c(c3c2)CCCC4)cc1[N+](=O)[O-],0.0%,-16.0%,?,?,5.2%
COc1cc(OC)c(NC(=O)N2CCC(CN3CCCC3)CC2)cc1Cl,0.0%,-2.6%,0.0%,0.0%,-1.0%
CCCCOc1ccc(/C=C/C(=O)Nc2ccc([N+](=O)[O-])cc2C)cc1,0.0%,-0.1%,?,3.5%,0.5%
O=c1c(Cl)c(N2CCCCC2)cnn1-c1nc2ccccc2[nH]1,-2.5%,-1.4%,16.4µM*,-0.5%,-1.6%
COc1ccc(-c2nnc3c4ccccc4c(C)nn23)cc1,-0.9%,-9.6%,?,-0.7%[38.3 µM],4.47µM*
O=S(=O)(c1cccs1)N1CCN(CCOc2ccc(Cl)cc2)CC1,.,-23.5%,14.6µM*,0.6%,-0.8%
O=C(Nc1nc2c(F)cccc2s1)c1ccc2c(c1)OCCO2,-0.2%,-0.8%,.,2.0%,5.9%
COc1ccc(N(CCCN2C(=O)c3cccc4cccc(c34)C2=O)C(=O)c2cccc(OC)c2)cc1,2.1%,-6.1%,-17.4%,1.7%,?
CCOC(=O)C1C(=O)C=C(c2ccc(Br)cc2)CC1c1ccco1 (configuration not stated),-0.9%,?,23.1µM*,-0.6%,0.2%
COc1ccc(-c2cc(C)no2)cc1S(=O)(=O)NC(C)C,1.6%,6.1%,?,1.2%,1.2%
Cc1ccc(NS(=O)(=O)c2cc3c(cc2F)NC(=O)CC3)cc1Cl,.,-16.8%,?,.,.
CC(C)(C)NC(=O)C(c1ccco1)N(C(=O)Cn1nnc(-c2ccc(F)cc2)n1)c1cccc(F)c1 (configuration not stated),-2.0%,0.2%[1.84 µM],-8.3%,12.6µM*,-0.8%
Cc1cc(C)cc(NS(=O)(=O)c2ccc3[nH]cc(C(=O)NCc4ccccc4Cl)c(=O)c3c2)c1,-1.1%,-26.4%,.,19.1%,-0.8%
CCOC(=O)N1CCN(C(=O)c2ccc(N(C)S(=O)(=O)c3ccc(C)cc3)cc2)CC1,.,-10.5%,23.1µM*,2.2%,0.1%
O=C1c2ccccc2S(=O)(=O)N1Cc1nc2ccccc2s1,0.8%,-3.9%,13µM*,-1.3%,-0.9%
CC(=NNC(=S)N1CC2CCC(CC2)C1)c1cccc(C)n1,.,9.2µM*,?,0.1%,17.1%
O=C(Nc1cccc(S(=O)(=O)Nc2ccccc2Cl)c1)c1ccc(Cl)nc1,-0.9%,-15.4%,5.17µM*,8.6%,-0.6%
COc1ccc(-n2c(C)cc(C3=NNC(=NC4CC4)SC3)c2C)cc1,2.9%,3.8%,?,31.6µM*,6.7%
